Source: PubChem
NPC1 promoter act: NPC1 promoter activation. Huh7 NPC1 promoter luciferase reporter, 24 h. Potency, µM (titrated, usually from 9.22 µM), actives largely listed as activators. 320,000 tested, 2.4% active. AID 485313; also: nearly all actives have a fitted effect of over 60% in size
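NPC1 promoter–luciferase Huh7 cells; 24 h compound; luminescence.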
SMN2 splice enh: SMN2 splice variant enhancement. HEK293 SMN2-luciferase splicing reporter, luminescence, 30-36 h. 210,000 tested, 2.8% active. AID 1458. Potency, µM (top dose mostly 46.1 µM), usual class: activators; also: nearly all actives have a fitted effect of over 55% in size
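HEK293 cells carry an SMN2 […]–luciferase reporter in which exon 7 inclusion puts luciferase in frame. Cells were plated 10-12 h before compound addition, then incubated 30-36 h at 37C. ONE-Glo luminescence was read; sodium butyrate at 4.5 mM final served as control.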
FLuc counter: inhibits or activates purified firefly luciferase, miR-21 counter-screen | P08659 | 360,000 tested, 6.9% active | Potency, µM (highest dose often 57.5 µM), hits mostly inhibitors | purified FLuc, Km substrates, luminescence inhibition; also: nearly all actives have a fitted effect of over 55% in size
Target sequence (P08659 whole entry, looked up): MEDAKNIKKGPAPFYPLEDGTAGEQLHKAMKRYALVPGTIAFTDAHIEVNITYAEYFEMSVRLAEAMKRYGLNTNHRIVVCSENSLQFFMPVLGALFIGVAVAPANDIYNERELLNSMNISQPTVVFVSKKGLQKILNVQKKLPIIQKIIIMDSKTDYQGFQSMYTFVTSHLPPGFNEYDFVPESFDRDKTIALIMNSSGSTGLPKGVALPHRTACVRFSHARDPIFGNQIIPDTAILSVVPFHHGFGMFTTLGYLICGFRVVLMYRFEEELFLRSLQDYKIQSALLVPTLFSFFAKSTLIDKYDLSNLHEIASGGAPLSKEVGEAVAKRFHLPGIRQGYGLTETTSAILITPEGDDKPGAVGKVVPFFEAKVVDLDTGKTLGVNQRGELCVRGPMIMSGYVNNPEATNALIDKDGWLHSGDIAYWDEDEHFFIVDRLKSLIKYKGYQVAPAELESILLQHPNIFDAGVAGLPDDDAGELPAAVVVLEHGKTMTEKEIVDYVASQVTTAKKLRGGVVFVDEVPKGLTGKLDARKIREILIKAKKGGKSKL
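Biochemical qHTS of compounds, final roughly 60 µM downward over six points, against 10 nM purified firefly luciferase using Km concentrations of substrates (10 uM D-luciferin, 10 uM ATP) in Tris acetate pH 7.5 buffer; luminescence output.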
ELG1 genotox: genotoxicity induction in ELG1-luciferase HEK293T cells; HEK293T ELG1-luciferase reporter, luminescence, 16 h; Potency, µM (doses to about 46 µM), usual class: activators; 330,000 tested, 1.3% active; AID 504466; also: nearly all actives have a fitted effect of over 60% in size
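Screening used a luciferase reporter fused to human ELG1 in HEK293T cells. Luminescence was read on a CCD plate imager after 16 hr exposure and 30 min ONE-Glo incubation.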
KinaseGlo FLuc: blocks Kinase-Glo luciferase, a counter-screen artifact. Potency, µM (top dose mostly 38.3 µM), hits mostly inhibitors. 200,000 tested, 0.28% active. Kinase-Glo luciferase, ATP luminescence, 8 min; also: nearly all actives have a fitted effect of over 60% in size
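Inhibition of Kinase-Glo luciferase light generation was assessed at 10 uM ATP in pH 7.2 imidazole buffer, with luminescence measured after eight minutes at ambient temperature.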
Rab9 promoter act: Rab9 promoter activation. Huh7 Rab9 promoter-luciferase reporter, luminescence, 24 h. Potency, µM (highest dose often 9.22 µM), actives largely listed as activators. 320,000 tested, 2.8% active. AID 485297; also: nearly all actives have a fitted effect of over 60% in size
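Cells were plated at 1500 per well in reduced-serum medium with 10% FBS and left 2 h. Compound in DMSO was then added for 24 h at 37 °C. Reporter signal was read by luminescence after 10 min with luciferase detection reagent.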
Numbers stand for hits; - = inactive; ? = inconclusive; . = no result shown; [ ] = dose if it differs, or a comment. Hits are enriched below; roughly 7.5% of the tested compounds scored in any of these assays. Calls follow the shape of the dose curve; as a rule, active = well fitted curve in the direction sought with a large enough effect; inconclusive = small, poorly fitted or top-dose-only effect, or another doubt; inactive = no such curve, though single readings can be large; an effect the other way counts as inactive or inconclusive.

SMILES	NPC1 promoter act	SMN2 splice enh	FLuc counter	ELG1 genotox	KinaseGlo FLuc	Rab9 promoter act
COc1ccc(C(=O)Nc2nnc(SCC(=O)NCc3ccco3)s2)cc1OC	?	.	-	-	.	-
Cc1ccc(Nc2nc(-c3ccc(O)c(O)c3)cs2)nc1	-	.	3.01µM	?	-	-
COc1cc(Cl)c(C)cc1NC(=O)CSCc1nc(-c2ccc(OC)c(OC)c2)no1	.	.	-	.	.	.
CCOC(=O)c1c(C)oc2c1cc(O)c1ccccc12	?	-	2.39µM	?	-	-
O=C(N/N=C/c1ccc(O)c(O)c1)c1cc(-c2ccccc2)nc2ccccc12	-	.	15µM	-	.	-
Cc1c(C(=O)NCCN(C)C)oc2c1-c1nn(Cc3cccc(Cl)c3)cc1CC2	.	.	-	.	.	.
COc1ccc(CNC(=O)CSc2nc(-c3ccccc3)cc(-c3cccs3)c2C#N)cc1	-	-	-	?	-	-
Cc1ccc(CCC(=O)Nc2ccccc2F)s1	?	?	7.57µM	10.3µM	-	?
COc1cc(/C=N\Nc2nc(-c3ccc(C)cc3)c(NC(C)=O)s2)ccc1O	-	.	?	-	.	-
Nc1ccc(C(=O)N/N=C/c2cn(Cc3cccc(F)c3)c3ccccc23)cc1	-	.	24µM	-	.	-
CC(C)c1ccc(Nc2nnc(SC3CCOC3=O)s2)cc1 (stereo unspecified)	-	-	7.6µM	-	-	-
COc1ccc(-c2csc(NC(=O)CSc3nc(C)nc4sc(C(=O)O)c(C)c34)n2)cc1	-	.	26.9µM	-	.	-
CC(=O)Nc1sc(/C(C#N)=C/c2ccc(Cl)c(Cl)c2)nc1-c1ccc(C)cc1	-	-	-	-	-	-
COC(=O)C(C)Oc1ccc2c(c1)O/C(=C\c1ccco1)C2=O (stereo unspecified)	-	.	3.01µM	-	.	-
CCN1CCCc2cc(CN(CCN3CCOCC3)C(=S)Nc3cccc(OC)c3)ccc21	-	-	-	-	-	-
c1ccc2c(c1)CCN(c1nc3ccccc3n3cnnc13)C2	-	-	?	-	-	-
N#C/C(=C/c1cccc(O)c1)C(=O)NCc1ccc(Cl)cc1	-	.	-	-	.	-
Cc1cccc(CCNc2nc3ccc(C)cc3n3cnnc23)c1	?	.	17µM	?	.	-[1.84 µM]
CCn1c(C)cc(/C=C2/SC(=S)NC2=O)c1C	?	?	4.78µM	?	-	?
O=C(Nc1ccc(F)cc1)NC1CCCCCCC1	3.5µM	.	9.5µM	?	.	?
Cc1cc(C)c(NC(=O)CSc2nc3ccccc3nc2N2CCCCC2)c(C)c1	.	-	-	.	.	.
CCOc1ccc(NC(=S)NC(=O)c2ccco2)cc1	2µM	.	10.7µM	-	.	1.41µM
O=C(Nc1ccc2nc3n(c(=O)c2c1)CCCC3)c1cccc(F)c1	-	.	?	-	.	?
CCC(C)(C)c1ccc(Oc2cccc(C(=O)O)c2)cc1	1.8µM	-[9.22 µM]	?	-	-[7.66 µM]	?
O=C(N/N=C/c1ccco1)c1cc(-c2cccc(Br)c2)nc2ccccc12	-	-	4.8µM	-	-	-
SMILES	NPC1 promoter act	SMN2 splice enh	FLuc counter	ELG1 genotox	KinaseGlo FLuc	Rab9 promoter act
Cc1cc(C)nc(NC(=O)/C=C/c2ccc(Cl)cc2Cl)c1	?	-	7.6µM	?	-	3.5µM
CCCn1cnc2cc(NC(=O)c3ccco3)ccc21	3.55µM	.	?	2.91µM	.	2.82µM
Cc1oc2ccc(OC(=O)c3cccs3)cc2c1C(=O)OC(C)C	-	-	-	-	-	-
CC(=O)COc1ccc2c(c1C)O/C(=C\c1ccco1)C2=O	?	.	5.36µM	?	.	?
Cc1cc(C)c2cc(C(=O)Nc3ccc4c(c3)OCO4)[nH]c2c1	-	.	?	-	.	-
COC(=O)C(C)Oc1ccc2cc(-c3ccccc3)c(=O)oc2c1 (stereo unspecified)	-	.	24µM	-	.	-
Cc1ccc2nc(-c3ccc(Br)o3)oc(=O)c2c1	-	-	2.4µM	-	-	-
O=C(NNC(=O)c1cc(-c2ccncc2)nc2ccccc12)Nc1ccc(F)cc1	-	.	?	-	.	-
Cc1ccc(NC(=S)NNC(=O)Nc2ccccc2)cc1	?	13µM	2.4µM	?	-	3.2µM
CC(C)(C)c1csc(NC(=O)C2COc3ccccc3O2)n1 (stereo unspecified)	?	.	15µM	?	.	?
Cc1nc(-c2ccc(NC(=O)c3ccccc3C)cc2)cs1	1.4µM	.	3.4µM	-	-	1.6µM
O=C(N/N=C/c1ccccc1F)c1cccc2ccccc12	?	.	-	-	.	?
COc1cccc(CNC(=O)Cn2ncn3cccc3c2=O)c1OC	-	.	-	-	.	-
CCN1CCN(c2ncnc3c2cnn3-c2cc(Cl)ccc2C)CC1	.	.	-	.	.	.
Cc1cccc(-c2cc(C(=O)NCc3ccccn3)c3ccccc3n2)c1	-	-	8.5µM	-	-	-
COc1ccc(CNC(=O)CCc2c(C)nn(-c3ccc(N4CCCCC4)nn3)c2C)c(OC)c1	.	.	-	.	.	.
C=CCNC(=O)c1onc(CSc2ccc(Cl)cc2)c1C(=O)O	-	?	17µM	-	-	-
COc1ccc(/C(O)=C2/C(=O)C(=O)N(c3ncccn3)C2c2ccc(C(C)(C)C)cc2)cc1 (stereo unspecified)	-	-	?	-	-	-
CCOC(=O)C1CCN(C(=O)c2cc3cc4ccc(C)cc4nc3o2)CC1	0.89µM	.	?	?	.	0.45µM
Cc1cccc(Nc2nnc(SC3CCOC3=O)s2)c1C (stereo unspecified)	-	-	?	-	-	-
c1ccc(COc2cncc(-c3cccnc3)c2)cc1	-	.	-	-	.	-
CC(C)C(NC(=O)c1ccc2c(c1)OCCO2)c1nc2ccccc2[nH]1 (stereo unspecified)	-	.	-	?	.	-
CCOc1ccc(NC(=O)Cn2c3ncccc3c(=O)n2-c2ccc(CC)cc2)cc1	.	.	-	.	.	.
C=CCNC(=O)c1c(CS(=O)(=O)c2ccccc2)noc1C(=O)NCc1ccccc1	-	.	-	?	.	-
O=C(CSc1nc(O)c(Cc2ccccc2)c(=O)[nH]1)Nc1nnc(SCc2ccccc2)s1	-	.	10.7µM	-	.	-
CCOc1ccc(OCc2ccc(C(=O)NCc3cccnc3)o2)cc1	-	-	-	-	-	-
Nc1c(C(=O)N2CCCCC2)sc2nc3c(cc12)CCCC3	2.5µM	.	6.7µM	6.5µM	.	2.8µM
